Structures are written as SMILES. The panel holds about 79,000 compounds, 15% with a hit somewhere; the sample as a whole holds those more often. A number with no mark means an inactive call. Activity calls are given as the source filed them. Cut-off read from the data, not from the text of the source: active = growth inhibition above about 70%; inactive = the rest.

Assay [1] in a line: NCI Yeast Anticancer Drug Screen. Data for the rad50 strain (AID 155).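 Note: 0% = growth of vehicle-only cultures of the same strain.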 The note with it: S. cerevisiae rad50 strain growth inhibition; at 50.0 µM; stronger effect = higher value. The gist of the method:
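Inhibition values express reduced yeast growth in compound-treated cultures relative to vehicle-treated controls.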

The nature of assay [2]: NCI Yeast Anticancer Drug Screen. Data for the mec2-1 strain (AID 157). The note with it: S. cerevisiae mec2-1 strain, at 50.0 µM, stronger effect = higher value. The procedure, abridged:
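Test agents were screened against the mec2-1 yeast strain, with defined DNA repair or cell cycle alteration. Growth was scored as inhibition against vehicle-only controls.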

Assay [3] can be described thus: NCI Yeast Anticancer Drug Screen. Data for the sgs1 mgt1 strain (AID 161).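 Note: 0% = growth of cultures given vehicle only.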 The settings on record: S. cerevisiae sgs1 mgt1 strain, at 50.0 µM, stronger effect = higher value. The gist of the method:
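Genetically altered yeast, compound exposure, growth inhibition relative to vehicle.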

Assay [4] in a line: NCI Yeast Anticancer Drug Screen. Data for the cln2 rad14 strain (AID 165).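 Note: 0% = growth equal to vehicle treated cultures.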 The note with it: S. cerevisiae cln2 rad14 strain, at 50.0 µM, stronger effect = higher value. The gist of the method:
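Growth of compound-exposed yeast (cln2 rad14 genotype) measured and expressed as inhibition relative to vehicle.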

The nature of assay [5]: NCI Yeast Anticancer Drug Screen. Data for the bub3 strain (AID 167). The settings on record: S. cerevisiae bub3 mutant strain, at 50.0 µM, stronger effect = higher value. The gist of the method:
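Steps: expose the mutant yeast strain to compound; grow alongside vehicle-treated cultures; measure growth; express inhibition against the vehicle cultures.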

Assay [6] is described as follows: NCI Yeast Anticancer Drug Screen. Data for the mlh1 rad18 strain (AID 175). The note with it: S. cerevisiae mlh1 rad18 strain growth inhibition; at 50.0 µM; stronger effect = higher value. The gist of the method: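 In this whole-cell yeast screen, a strain with altered DNA damage repair is challenged with compound, and its growth is measured against matched vehicle-treated controls.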

Consider `C=C(C)COc1ccc(Nc2ccccc2)cc1`, for which the growth inhibition is 5.7% in assay [1]; 18.4% in assay [2]; 22% in assay [3]; 6.65% in assay [4]; 2.35% in assay [5]; 34% in assay [6].

Consider `COc1ccccc1NC(=O)C1=C(C)NC(C)=C(C(=O)Nc2ccccc2OC)C1c1cccc2ccccc12`, for which the growth inhibition was 28.4% in assay [1]; -2.35% in assay [2]; -18.2% in assay [3]; 29.4% in assay [4]; 6.65% in assay [5]; 0.5% in assay [6].

As to `CCn1c(C)nc([N+](=O)[O-])c1Sc1ncc[nH]1`, the growth inhibition was -7.8% in assay [1]; 0.7% in assay [2]; -11.4% in assay [3]; 27.8% in assay [4]; 10.2% in assay [5]; -3.35% in assay [6].

As for `COC(SC)(C(=O)O)c1cc(-c2c(Cl)cccc2Cl)no1` (stereo unspecified), the growth inhibition is -5.4% in assay [1]; -6.8% in assay [2]; -9.35% in assay [3]; -11.4% in assay [4]; 12.2% in assay [5]; -1% in assay [6].

Consider `COC(=O)c1nc(NN)[nH]c(=O)c1CCCCCc1c(C(=O)OC)[nH]c(NN)cc1=O`, for which the growth inhibition was -35.4% in assay [1]; -6.65% in assay [2]; -14.1% in assay [3]; 14.9% in assay [4]; -18.1% in assay [5]; -8.85% in assay [6].

Regarding `ClC(Cl)(Cl)C1CCC2CCCC21` (stereo unspecified), the growth inhibition in assay [1] is 4.15%; in assay [2] it was -24.1%; in assay [3], -3.45%; in assay [4], 6.1%; in assay [5] it was -9.1%; in assay [6], -0.8%.

As for `Cc1cc(C)c(C#N)c(SC(C(=O)NC(C)(C)C)c2ccccc2)n1` (stereo unspecified), the growth inhibition is 2.25% in assay [1]; -16.8% in assay [2]; 8.75% in assay [3]; 18% in assay [4]; -8.15% in assay [5]; -14.3% in assay [6].

In the case of `O=C(Nc1ccc(Cl)cc1)Nc1nnc(-c2cc([N+](=O)[O-])cc([N+](=O)[O-])c2)o1`, the growth inhibition in assay [1] was -2.1%; in assay [2] it was 20.8%; in assay [3] it was 28.8%; in assay [4] it was -13.3%; in assay [5] it was -32.6%; in assay [6], -2.25%.

In the case of `CC(=O)C1=C(c2ccccc2)N(C2OC(CO)C(O)C(O)C2O)C(S)=C(C#N)C1c1ccc(Cl)cc1` (stereo unspecified), the growth inhibition in assay [1] is 42.9%; in assay [2], 23.9%; in assay [3] it was 10.1%; in assay [4], 29.2%; in assay [5], 25.1%; in assay [6], 49%.

For the compound `Nc1ccccc1SC1CC(=O)N(c2ccc(I)cc2)C1=O` (stereo unspecified), the growth inhibition was -6.8% in assay [1]; -15.7% in assay [2]; -7.5% in assay [3]; 13.8% in assay [4]; 9.55% in assay [5]; 2.35% in assay [6].

Consider `O=C1CC(SC(=S)N2CCCCC2)C(=O)N1c1ccccc1` (stereo unspecified), for which the growth inhibition in assay [1] is -19.6%; in assay [2] it was 7.55%; in assay [3] it was -2.55%; in assay [4], -30.2%; in assay [5], 7.25%; in assay [6] it was 13.2%.

As to `CCC(CC)COC(=O)CC(CC(=O)OCC(CC)CC)C(=O)OCC(CC)CC`, the growth inhibition in assay [1] was -12.3%; in assay [2], -4.85%; in assay [3], 9.35%; in assay [4], -20.1%; in assay [5], 1.1%; in assay [6], 24.6%.

Turning to `COC(=O)/C=C\CC(=O)OC`, the growth inhibition in assay [1] is 2.75%; in assay [2], -5%; in assay [3] it was -19.9%; in assay [4], -5.05%; in assay [5] it was -11%; in assay [6] it was -0.65%.

Turning to `CCC(CO)N1CNC(=S)NC1` (stereo unspecified), the growth inhibition was -4.8% in assay [1]; -14.1% in assay [2]; 4.85% in assay [3]; 0.8% in assay [4]; 4.7% in assay [5]; 0.3% in assay [6].

Turning to `CCOC(=O)C(/C=N\c1[nH]ncc1C#N)=C(/C(=O)OCC)c1ccc(O)cc1`, the growth inhibition in assay [1] was 4.55%; in assay [2], 5.9%; in assay [3], -13.7%; in assay [4] it was -21.2%; in assay [5] it was -3%; in assay [6], 15.4%.

In the case of `CCOc1ccc(Cc2ccc3c(c2)OCO3)cc1C`, the growth inhibition in assay [1] was -17.2%; in assay [2], -13.3%; in assay [3], -7.55%; in assay [4] it was -13.2%; in assay [5], -2.1%; in assay [6] it was 2.2%.

For the compound `COC(=O)C1(Cc2ccc3c(c2)CCC3)Cc2ccccc2C1`, the growth inhibition in assay [1] was -9.5%; in assay [2], -25.5%; in assay [3], -6.1%; in assay [4], 5.2%; in assay [5], 29.9%; in assay [6] it was -9.2%.

As for `CCOC(=O)c1nnn(Cc2ccccc2)c1N`, the growth inhibition is -2.1% in assay [1]; -7.35% in assay [2]; 3.75% in assay [3]; 26.1% in assay [4]; 1.7% in assay [5]; -9.35% in assay [6].

With `ClC1=C(Cl)C2(Cl)CC1(Cl)C1CCCCC12` (stereo unspecified), the growth inhibition in assay [1] is 18.9%; in assay [2], -10.4%; in assay [3] it was 21.4%; in assay [4], -17.4%; in assay [5], 16.6%; in assay [6], -10.6%.

Consider `CSC1(SC)CCCCCCCCCCC1`, for which the growth inhibition is -19.8% in assay [1]; -17.2% in assay [2]; -17.9% in assay [3]; -15.9% in assay [4]; -34.9% in assay [5]; -29.4% in assay [6].

Regarding `COc1ccc2nccc(Cl)c2c1`, the growth inhibition was 12.2% in assay [1]; 12.3% in assay [2]; 1.6% in assay [3]; -6.55% in assay [4]; 15.2% in assay [5]; 6.45% in assay [6].

Turning to `CCN(CC)CCNC(=O)c1ccc(NCN2C(=O)NC(c3ccccc3)(c3ccccc3)C2=O)cc1`, the growth inhibition in assay [1] was -24.1%; in assay [2], 3.4%; in assay [3] it was 8.45%; in assay [4] it was 26.3%; in assay [5], 15.7%; in assay [6], 50.8%.

As for `COCCOC(=O)C(O)c1ccccc1` (stereo unspecified), the growth inhibition in assay [1] is 23.9%; in assay [2], 13.9%; in assay [3] it was 9.05%; in assay [4] it was 9%; in assay [5] it was 12.8%; in assay [6], 10.4%.

Take `Cc1c(Cl)cccc1NC(=O)Oc1ccccc1Cc1ccccc1`: the growth inhibition in assay [1] was -0.8%; in assay [2], 43.1%; in assay [3], 40%; in assay [4] it was -2.7%; in assay [5], 67.5%; in assay [6], 52.2%.

As to `COC(=O)c1sc2ccccc2c1C`, the growth inhibition was -12.4% in assay [1]; -3.6% in assay [2]; -7.05% in assay [3]; -54.9% in assay [4]; -17.8% in assay [5]; 10.7% in assay [6].

In the case of `CCOC(=O)C1(C(=O)OCC)CCC(C(OC)OC)C(CC(=O)OC)C1` (stereo unspecified), the growth inhibition in assay [1] was -2.45%; in assay [2], -15.7%; in assay [3], -5.2%; in assay [4] it was -6.5%; in assay [5] it was 26.4%; in assay [6], 16.4%.

For `O=[N+]([O-])/C(C(Cl)=C(Cl)Cl)=C1\NCCS1`, the growth inhibition is 39.7% in assay [1]; 25.5% in assay [2]; 40.2% in assay [3]; 9.7% in assay [4]; 34.6% in assay [5]; 42.3% in assay [6].

For the compound `O=[N+]([O-])c1cc(F)ccc1Sc1ccccc1`, the growth inhibition in assay [1] was 49.2%; in assay [2], 23.4%; in assay [3], 38.9%; in assay [4] it was 39.8%; in assay [5], 20.6%; in assay [6] it was 40.6%.

For `CCCOC(=O)c1c(Cl)c(Cl)c(Cl)c(Cl)c1C(=O)OCCC`, the growth inhibition in assay [1] was 12.8%; in assay [2] it was -20.8%; in assay [3], 4.8%; in assay [4], -3.05%; in assay [5] it was -15.2%; in assay [6], 8.3%.

For `CC(C)CC(Br)C(=O)NCC(=O)NCC(=O)O` (stereo unspecified), the growth inhibition in assay [1] was 32.3%; in assay [2], -17.1%; in assay [3] it was -5.35%; in assay [4], 7.95%; in assay [5], 2.85%; in assay [6] it was -8.95%.

For the compound `CC1(CCOCc2ccccc2)NC(=O)N(CCC#N)C1=O` (stereo unspecified), the growth inhibition was 6.9% in assay [1]; -9.65% in assay [2]; -4.6% in assay [3]; -10.2% in assay [4]; 2.55% in assay [5]; 12.6% in assay [6].

As for `c1ccc(C2(c3ccccc3)CC([P+](c3ccccc3)(c3ccccc3)c3ccccc3)N=N2)cc1` (stereo unspecified), the growth inhibition was 99.3% (active) in assay [1]; 99.6% (active) in assay [2]; 99.7% (active) in assay [3]; 99.4% (active) in assay [4]; 97.5% (active) in assay [5]; 99.5% (active) in assay [6].

Consider `CCCCOCCOCCOC(=O)C(C)O` (stereo unspecified), for which the growth inhibition in assay [1] was -5.6%; in assay [2] it was -4.7%; in assay [3], -3.95%; in assay [4], 5.1%; in assay [5], -7.25%; in assay [6], -14%.

On to `CCCCCC(C)(O)CCC` (stereo unspecified), for which the growth inhibition in assay [1] was -5.9%; in assay [2], -6.65%; in assay [3] it was 3.65%; in assay [4], -3.45%; in assay [5], 6.9%; in assay [6], -3.55%.

Consider `CCC(CC)(C(=O)O)C(=O)O`, for which the growth inhibition in assay [1] is 34.1%; in assay [2], 9.3%; in assay [3], -3.35%; in assay [4], -33.2%; in assay [5], 12.7%; in assay [6] it was 5.8%.

Take `C/C(CC(=O)Nc1ccc(Cl)c(Cl)c1)=N/NC(=O)C[n+]1ccccc1`: the growth inhibition was 16.8% in assay [1]; 5.15% in assay [2]; 7.45% in assay [3]; -19.6% in assay [4]; 5.85% in assay [5]; 29.2% in assay [6].

The values are drawn from PubChem BioAssay (NCI).
